Experimental findings from PubChem BioAssay (Tox21) are described below.

Results filed as inconclusive are left out. Unmarked numbers belong to inactive results. Activity calls are given as the source filed them. Unless noted, calls come from the whole dose curve; as a rule, active = well fitted curve in the direction sought with a large enough effect in the repeat runs; inconclusive = weak or mixed curves; inactive = no such curve, though single readings can be large; an effect the other way counts as inactive or inconclusive.

Assay [1] is described as follows: qHTS assay to identify small molecule agonists of the peroxisome proliferator-activated receptor delta (PPARd) signaling pathway - cell viability counter screen (AID 743211). Note: nearly all actives have a fitted effect of over 55% in size. Summed up: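 HEK293H PPARd-bla, 3000 cells/well; 5 h preincubation 37C/5% CO2; cpd in DMSO, 17 h 37C; B/G FRET substrate 2 h RT; CellTiter-Glo 30 min RT, luminescence.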
On the technique in general: In qHTS, concentration-response curves come from the screen itself.

In assay [2] the target is Peroxisome proliferator-activated receptor delta (Homo sapiens) (UniProt Q03181). The assay can be described thus: qHTS assay to identify small molecule agonists of the peroxisome proliferator-activated receptor delta (PPARd) signaling pathway (AID 743212; calls by dose curve; note: potency is the fitted concentration of half-maximal effect). Summed up:
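Beta-lactamase reporter read by fluorescence (LiveBLAzer B/G FRET, 2 h, room temperature). Test agents, in DMSO, incubated at 37 C with PPARd-bla HEK293H cells.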

Assay [3] is described as follows: qHTS assay to identify small molecule antagonists of the peroxisome proliferator-activated receptor delta (PPARd) signaling pathway - cell viability counter screen (AID 743213). Note: nearly all actives have a fitted effect of over 50% in size. Summed up: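 Luminescence from CellTiter-Glo, added after the bla read and incubated 30 min at room temperature, gives viability of HEK293H PPARd-bla cells exposed to compounds for 17 h at 37 C with 300 nM L165041.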

The target in assay [4] is Peroxisome proliferator-activated receptor delta (Homo sapiens) (UniProt Q03181). The assay can be described thus: qHTS assay to identify small molecule antagonists of the peroxisome proliferator-activated receptor delta (PPARd) signaling pathway (AID 743215; active = well fitted inhibition curve with a large enough effect in the signal ratio in the repeat runs, not every such curve was filed as active; the % refers to the signal ratio;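 note: cells stimulated with agonist L165041 at 300 nM final during compound exposure; series mostly up to about 62 µM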). The gist of the method: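 HEK293H GeneBLAzer PPARd UAS-bla reporter cells; cpd + L165041 300 nM final, 17 h 37 C; LiveBLAzer B/G FRET substrate 2 h RT; fluorescence intensity read-out. Antagonist mode.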
Sequence of Peroxisome proliferator-activated receptor delta (Homo sapiens) (Q03181 whole entry, looked up): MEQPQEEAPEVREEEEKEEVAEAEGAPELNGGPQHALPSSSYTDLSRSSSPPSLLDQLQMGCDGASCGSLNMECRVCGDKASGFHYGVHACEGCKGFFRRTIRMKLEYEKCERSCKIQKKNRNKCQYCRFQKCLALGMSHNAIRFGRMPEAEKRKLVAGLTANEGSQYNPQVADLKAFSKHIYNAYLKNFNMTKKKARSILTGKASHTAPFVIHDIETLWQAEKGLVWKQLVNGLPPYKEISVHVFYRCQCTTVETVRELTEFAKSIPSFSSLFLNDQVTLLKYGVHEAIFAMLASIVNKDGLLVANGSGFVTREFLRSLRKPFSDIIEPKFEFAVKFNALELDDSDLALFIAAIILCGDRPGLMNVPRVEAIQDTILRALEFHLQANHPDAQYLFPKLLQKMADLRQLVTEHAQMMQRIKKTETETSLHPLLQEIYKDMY

Assay [5] can be described thus: qHTS assay to identify small molecule agonists of the farnesoid-X-receptor (FXR) signaling pathway - cell viability counter screen (AID 743218). Note: nearly all actives have a fitted effect of over 45% in size. The gist of the method: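 Luminescence from CellTiter-Glo, read after 30 min at RT, reports viability of GeneBLAzer FXR-UAS-bla HEK 293T cells treated 16 h with compounds in the wells used for the beta-lactamase reporter.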

The nature of assay [6]: qHTS assay to identify small molecule antagonists of the farnesoid-X-receptor (FXR) signaling pathway - cell viability counter screen (AID 743221; active = well fitted cell-killing curve with a large enough effect in the repeat runs, not every such curve was filed as active; note: nearly all actives have a fitted effect of over 50% in size). Summed up: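 Luminescence from CellTiter-Glo measures cytotoxicity in GeneBLAzer FXR-UAS-bla HEK 293T cells. Cells were exposed to compounds with 50 uM chenodeoxycholic acid (final) for 16 h at 37 C, in wells also used for the reporter readout.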

For assay [7], the target named is Bile acid receptor (Homo sapiens) (UniProt Q96RI1). Kind of assay: qHTS assay to identify small molecule antagonists of the farnesoid-X-receptor (FXR) signaling pathway (AID 743217; active = well fitted inhibition curve with a large enough effect in the signal ratio in the repeat runs, not every such curve was filed as active; the % refers to the signal ratio). The gist of the method:
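Read-out: beta-lactamase FRET fluorescence (LiveBLAzer B/G substrate, 2 h, room temperature) in GeneBLAzer FXR-UAS-bla HEK 293T cells. Compounds were co-dosed with 50 uM chenodeoxycholic acid (final) and incubated 16 h at 37 °C.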

Assay [8] addresses Vitamin D3 receptor (Homo sapiens) (UniProt P11473). Kind of assay: qHTS assay to identify small molecule antagonists of the vitamin D receptor (VDR) signaling pathway (AID 743223; active = well fitted inhibition curve with a large enough effect in the signal ratio in the repeat runs, not every such curve was filed as active; the % refers to the signal ratio). Summed up: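 Antagonist mode uses 1alpha,25-dihydroxyvitamin D3 at 3 nM final as stimulus. VDR-bla cells receive compounds in DMSO, incubate 16 h at 37C, then a beta-lactamase FRET substrate for 2 h at room temperature before fluorescence measurement.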

In assay [9] the target is Bile acid receptor (Homo sapiens) (UniProt Q96RI1). The assay can be described thus: qHTS assay to identify small molecule agonists of the farnesoid-X-receptor (FXR) signaling pathway (AID 743220; active = well fitted activation curve with a large enough effect in the signal ratio in the repeat runs, not every such curve was filed as active; the % refers to the signal ratio). The gist of the method:
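FXR-UAS-bla HEK 293T cells carrying a UAS-driven beta-lactamase reporter were plated for 5 h at 37C/5% CO2, then exposed to DMSO-dissolved Tox21 10K compounds for 16 h at 37C. A LiveBLAzer B/G FRET substrate was loaded for 2 h at room temperature before fluorescence reading.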

Assay [10] concerns the target Vitamin D3 receptor (Homo sapiens) (UniProt P11473). Kind of assay: qHTS assay to identify small molecule agonists of the vitamin D receptor (VDR) signaling pathway (AID 743222; calls by dose curve). Summed up:
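Beta-lactamase reporter readout (LiveBLAzer B/G FRET, 2 h RT) in VDR-bla cells after 16 h compound treatment at 37C, 5% CO2; cells pre-incubated 4 h before pin transfer of DMSO solutions.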

Sequence of Vitamin D3 receptor (Homo sapiens) (P11473 whole entry, looked up): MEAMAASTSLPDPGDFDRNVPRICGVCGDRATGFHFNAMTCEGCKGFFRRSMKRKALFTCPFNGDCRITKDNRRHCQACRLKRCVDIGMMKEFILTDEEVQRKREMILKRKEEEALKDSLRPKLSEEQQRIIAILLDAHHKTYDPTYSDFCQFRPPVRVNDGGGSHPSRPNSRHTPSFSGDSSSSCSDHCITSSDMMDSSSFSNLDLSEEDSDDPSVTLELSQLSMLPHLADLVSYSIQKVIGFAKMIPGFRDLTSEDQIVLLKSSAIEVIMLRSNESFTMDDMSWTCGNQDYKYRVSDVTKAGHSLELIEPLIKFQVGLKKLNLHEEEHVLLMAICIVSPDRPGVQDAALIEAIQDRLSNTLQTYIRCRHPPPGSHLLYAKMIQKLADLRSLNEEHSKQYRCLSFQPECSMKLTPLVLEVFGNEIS
Sequence of Bile acid receptor (Homo sapiens) (Q96RI1 whole entry, looked up): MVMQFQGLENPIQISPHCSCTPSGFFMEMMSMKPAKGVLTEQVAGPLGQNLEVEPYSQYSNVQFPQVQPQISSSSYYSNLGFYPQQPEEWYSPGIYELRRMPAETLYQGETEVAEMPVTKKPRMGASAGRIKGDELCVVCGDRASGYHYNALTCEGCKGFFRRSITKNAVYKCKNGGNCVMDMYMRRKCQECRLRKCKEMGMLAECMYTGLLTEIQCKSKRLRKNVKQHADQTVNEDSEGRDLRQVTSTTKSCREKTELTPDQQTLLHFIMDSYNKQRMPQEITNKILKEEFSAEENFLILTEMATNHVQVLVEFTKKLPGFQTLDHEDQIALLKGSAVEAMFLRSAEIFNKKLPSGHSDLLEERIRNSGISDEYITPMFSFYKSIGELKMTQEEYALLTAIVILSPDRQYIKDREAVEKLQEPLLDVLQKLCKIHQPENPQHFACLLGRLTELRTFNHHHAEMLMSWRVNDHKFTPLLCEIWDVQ

In the case of `COc1cc(C)c(Cc2cnc(N)nc2N)cc1OC`, the Potency entry in [1], in assay [2], in assay [3], in assay [5] and in assay [6] was “inactive” each time. Besides, the molecule was classed as inactive in assay [4].

As for `C[C@@H](O)[C@H]1C(=O)N2C(C(=O)O)=C(S[C@@H]3CN[C@H](CNS(N)(=O)=O)C3)[C@H](C)[C@H]12`, the Potency result in [1], in [2] and in assay [3] was “inactive” in each case. Further, the result in [4] and in assay [7] was inactive.

Take `CCCCOC(=O)C(C)Oc1ccc(Oc2ccc(C(F)(F)F)cn2)cc1` (stereo unspecified): the Potency entry in assay [1], in assay [2], in [3], in assay [5] and in [6] was “inactive” in each case. Also, the molecule was called inactive in assay [4], in assay [7] and in [8].

Consider `c1ccc(-c2ccc(-c3ccccc3)cc2)cc1`, for which the Potency result in assay [1], in assay [2], in assay [3], in assay [5] and in [6] was “inactive” throughout. The result in [4], in [7], in assay [9] and in assay [8] was inactive.

As to `CC(=O)CC/C=C(\C)CC/C=C(\C)CC/C=C(\C)CCC=C(C)C`, the Potency entry in [1], in assay [2], in assay [3], in [5] and in assay [6] was “inactive” each time. The outcome in assay [4], in assay [7], in assay [10] and in [8] was inactive.

With `CC(C)=CCC/C(C)=C/C=N/O`, the Potency result in [1], in [2], in assay [3] and in assay [5] was “inactive” throughout. Also, the molecule was called inactive in assay [4], in assay [7], in assay [9], in assay [10] and in assay [8].

`O=C(c1ccco1)N1CCNCC1`: the Potency entry in [1], in assay [2], in assay [3], in assay [5] and in assay [6] was “inactive” each time. The molecule was classed as inactive in assay [4], in assay [7] and in assay [9].

With `CCc1c(C)[nH]c2c1C(=O)C(CN1CCOCC1)CC2` (stereo unspecified), the Potency entry in assay [1], in assay [2], in assay [3], in assay [5] and in assay [6] was “inactive” each time. Also, the outcome in assay [4], in [7], in assay [9], in assay [10] and in [8] was inactive.

For `O=C(O)c1ccccc1-n1cc(C(=O)O)c(=O)c2cc(Nc3c(F)cc(F)cc3Cl)c(Cl)cc21`, the Potency result in assay [1], in [2], in assay [3], in assay [5] and in assay [6] was “inactive” each time. The molecule was classed as inactive in assay [4], in assay [7], in [9], in assay [10] and in assay [8].

Take `CCOc1ccccc1O`: the Potency result in assay [1], in assay [2], in assay [3], in assay [5] and in assay [6] was “inactive” in each case. Besides, the molecule was classed as inactive in assay [4], in assay [7], in [9] and in assay [10].

`CC(C(=O)O)c1ccc(/C=C2\CCCCC2=O)cc1` (stereo unspecified): the Potency entry in [1], in assay [2], in assay [3], in assay [5] and in [6] was “inactive” each time. Also, the molecule was classed as inactive in [4] and in assay [10].

`CC1=C(C)C(=O)C(C(CCCCCC(=O)O)c2ccccc2)=C(C)C1=O` (stereo unspecified): the Potency result in assay [1], in assay [3], in [5] and in assay [6] was “inactive” in each case. For the same molecule, in assay [2], the Potency was 29.8 µM (active). Besides, the result in assay [4], in assay [7], in assay [9] and in assay [10] was inactive.

Turning to `Cc1c(Nc2ncccc2C(=O)O)cccc1C(F)(F)F`, the Potency result in assay [1] was “inactive”.

Turning to `Clc1cccc(C(c2ccc3nc[nH]c3c2)n2ccnc2)c1` (stereo unspecified), the Potency result in [1], in [2], in [3], in [5] and in [6] was “inactive” in each case. Also, the molecule was called inactive in assay [4], in [7], in [9], in [10] and in [8].

With `Cc1ccccc1CCO`, the Potency entry in [1], in assay [2] and in [3] was “inactive” throughout. Moreover, the molecule was classed as inactive in assay [4], in [7], in assay [10] and in [8].

As to `CC(C)C/C=C(\C=O)c1ccccc1`, the Potency result in assay [1], in assay [2], in [3] and in assay [5] was “inactive” in each case. Besides, the result in [4], in [9], in [10] and in assay [8] was inactive.

Turning to `[O-][n+]1ccc(Cl)cc1`, the Potency result in [1], in [2], in assay [3], in assay [5] and in assay [6] was “inactive” throughout. Further, the molecule was classed as inactive in assay [4], in [7], in assay [10] and in [8].

With `C=C(C)C(=O)OCCCCCCCCCCOC(=O)C(=C)C`, the Potency result in assay [1], in assay [2], in assay [3], in assay [5] and in [6] was “inactive” throughout. Also, the result in assay [4], in assay [7], in [9], in assay [10] and in assay [8] was inactive.

Turning to `C1=COCCC1`, the Potency entry in assay [1], in assay [2], in assay [3], in assay [5] and in [6] was “inactive” in each case. The molecule was called inactive in [4], in [7], in assay [10] and in assay [8].

Take `CC(=O)c1cccnc1`: the Potency result in assay [1], in assay [2], in [3], in assay [5] and in assay [6] was “inactive” throughout. In addition, the molecule was classed as inactive in assay [4] and in [10].

`CCCCCO`: the Potency result in [1], in assay [2], in assay [3], in assay [5] and in assay [6] was “inactive” throughout. Also, the result in assay [4], in assay [7], in [9], in assay [10] and in [8] was inactive.

As to `CCCCCCCCS`, the Potency entry in [1], in assay [2], in assay [3], in assay [5] and in [6] was “inactive” in each case. For the same molecule, the result in [4], in assay [7], in [9], in assay [10] and in assay [8] was inactive.

On to `Clc1ccccc1-c1nc(-c2ccncc2)no1`, for which the Potency result in [1], in assay [2], in [3], in [5] and in assay [6] was “inactive” in each case. Also, the molecule was called inactive in assay [4] and in assay [7].

`CCCCCCCCNC`: the Potency entry in [1], in assay [2], in assay [3], in assay [5] and in assay [6] was “inactive” in each case. Moreover, the result in [4], in assay [7], in assay [10] and in assay [8] was inactive.

Consider `Cc1ccc(NC=O)c(C)c1`, for which the Potency result in [1], in assay [2], in [3], in [5] and in assay [6] was “inactive” in each case. Moreover, the molecule was called inactive in assay [4], in [7], in assay [9], in assay [10] and in assay [8].

Take `CCCCOc1ccc(N)cc1`: the Potency result in assay [1], in assay [2], in [3] and in [6] was “inactive” in each case. The result in assay [4], in assay [7], in [10] and in assay [8] was inactive.

Regarding `OCC(O)c1ccccc1` (stereo unspecified), the Potency entry in [1], in [2], in assay [3], in assay [5] and in assay [6] was “inactive” throughout. The molecule was called inactive in assay [4] and in assay [10].
